Where “and” joins values, the source holds several entries; their conditions need not be identical. Equal values may be shown once. Results filed as inconclusive are left out. Unmarked numbers belong to inactive results. Calls of active or inactive are those of the source. Calls come from the whole dose curve; as a rule, active = well fitted activation curve with a large enough effect; inconclusive = small, poorly fitted or top-dose-only effect; inactive = no such curve, though single readings can be large or run the other way.
Potency is the fitted concentration of half-maximal effect.

Chain of Cellular tumor antigen p53 (Homo sapiens) (P04637 whole entry, looked up): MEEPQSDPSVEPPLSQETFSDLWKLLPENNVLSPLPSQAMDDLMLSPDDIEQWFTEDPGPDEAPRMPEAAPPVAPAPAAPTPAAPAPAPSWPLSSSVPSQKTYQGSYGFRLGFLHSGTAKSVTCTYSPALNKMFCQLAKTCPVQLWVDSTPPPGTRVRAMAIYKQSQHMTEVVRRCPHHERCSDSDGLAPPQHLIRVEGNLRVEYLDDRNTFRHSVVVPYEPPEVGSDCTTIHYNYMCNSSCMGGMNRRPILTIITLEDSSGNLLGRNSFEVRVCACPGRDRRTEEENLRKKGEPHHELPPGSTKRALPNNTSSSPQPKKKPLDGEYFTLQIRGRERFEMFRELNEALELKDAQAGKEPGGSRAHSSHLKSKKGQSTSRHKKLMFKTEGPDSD

The assay deals with Cellular tumor antigen p53 (Homo sapiens) (UniProt P04637). The assay can be described thus: Primary qHTS for small molecule compounds that upregulate eGFP-tagged delta133p53alpha (in N-terminal) cells. (AID 2060322).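 For activation: series mostly up to about 56 µM; 0% = DMSO vehicle and 100% = reference activator.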 Note: nearly all actives have a fitted effect of over 75% in size. The settings on record: NCI-H358 eGFP-delta133p53alpha fluorescence, 24 h; activation: active compounds read high. The procedure, abridged:
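NCI-H358 cells pre-induced 24 h with 10 ng/ml doxycycline to express N-terminal eGFP-delta133p53alpha, then dosed 24 h at 37C without doxycycline; fixed, Hoechst-stained, GFP intensity by laser scanning cytometry, normalized to DMSO (0%) and 57.5 uM 5-azacytidine (100%).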
For orientation: In qHTS, concentration-response curves come from the screen itself.
`O=C(O)CCC(=O)OC[C@@H](NC(=O)C(Cl)Cl)[C@H](O)c1ccc([N+](=O)[O-])cc1`: the activation was 15.1%.
`C/C(=C(\CCO)SS/C(CCO)=C(\C)N(C=O)Cc1cnc(C)nc1N)N(C=O)Cc1cnc(C)nc1N`: the activation was -9.6%.
Turning to `O=C(COCCOCCOCC(=O)Nc1c(I)cc(I)c(C(=O)O)c1I)Nc1c(I)cc(I)c(C(=O)O)c1I`, the activation is 10%.
Regarding `O=C1C(CCC(O)c2ccc(F)cc2)C(c2ccc(O)cc2)N1c1ccc(F)cc1` (stereo not given), the activation was -15.6%.
For `CO[C@H]1C=CC=C(C)C(=O)NC2=CC(=O)C(NCCN(C)C)=C(C[C@@H](C)C[C@H](OC)[C@@H](O)[C@@H](C)C=C(C)[C@@H]1OC(N)=O)C2=O`, the activation is 14.6%.
Regarding `C=C1[C@H](n2cnc3c(=O)[nH]c(N)nc32)C[C@H](O)[C@H]1CO`, the activation is -20.5%.
Turning to `CCOC(=O)N1CCN([N+]([O-])=NOc2ccc([N+](=O)[O-])cc2[N+](=O)[O-])CC1`, the activation was 8.17%.
As for `NC(=O)c1cccc2[nH]c(-c3ccc([C@@H]4CCCN4)cc3F)nc12`, the activation is -16.8%.
Take `COC(=O)c1ccc(O)cc1`: the activation is 7.34%.
Turning to `CN(C)CCOC1=Cc2ccccc2Sc2ccc(Cl)cc21`, the activation was 2.51%.
Turning to `CCCCCCn1c(=O)c2c(ncn2C)n(C)c1=O`, the activation is -5.08%.
Turning to `CC[C@@H](CO)NCCN[C@@H](CC)CO`, the activation was -10%.
With `CC(C)NCC(O)c1ccc2ccccc2c1` (stereo not given), the activation is -2.82%.
Consider `Cc1ccc(NC2=CC(=O)c3sc(C)nc3C2=O)cc1`, for which the Potency is 3.85 µM (active).
With `O=C(Nc1ccc(Cl)cc1)Nc1ccc(Cl)c(Cl)c1`, the activation is 0.565%.
Turning to `COC(=O)[C@]12CCC(C)(C)C[C@@H]1[C@@H]1C(=O)C=C3[C@@]4(C)C=C(C#N)C(=O)C(C)(C)[C@@H]4CC[C@@]3(C)[C@]1(C)CC2`, the Potency is 10.9 µM (active).
Consider `O=C1NC(=O)C(=Cc2cccc(C(F)(F)F)c2)S1`, for which the activation was 2.49%.
The same measure, in the same setting: the figure for `CC(=O)OCC(=O)[C@@]1(O)[C@H](OC(C)=O)C[C@H]2[C@@H]3CCC4=CC(=O)C=C[C@]4(C)[C@@]3(F)[C@@H](O)C[C@@]21C` is 4.18%.
Still for that read-out and setting: to `CCCCN(CCCC)CCCOC(=O)c1ccc(N)cc1` belongs -2.51%.
With `Cc1cccc(C)c1NC(=O)c1ccc(N)cc1`, the activation is -2.82%.
Take `Cc1cc(C)nc(NS(=O)(=O)c2ccc(N)cc2)n1`: the activation was 24.3%.
Turning to `CC(C)C(C)(C)C(C)(C)C(C)(C)S`, the activation is 5.08%.
On the same count and under the same terms, to `CC(C)=CCNc1ncnc2c1ncn2[C@@H]1O[C@H](CO)[C@@H](O)[C@H]1O` belongs -20.9%.
In the case of `O=S(=O)(O)c1ccc2nc(-c3ccccc3)[nH]c2c1`, the activation was 23.2%.
Consider `CC1(C)OC2=C(C(=O)c3ccccc3C2=O)[C@H](NCc2ccccc2)[C@H]1O`, for which the Potency is 24.3 µM (active).
Regarding `CC(C)(C)CC(=O)OCC(=O)[C@@]1(O)CC[C@H]2[C@@H]3CCC4=CC(=O)C=C[C@]4(C)[C@H]3[C@@H](O)C[C@@]21C`, the activation was -9.21%.
Same read-out and setting: to `OCCOCCN1CCN(C(c2ccccc2)c2ccc(Cl)cc2)CC1` (stereo not given) belongs 8.47%; to `C=C1CCC2[C@](C)(CO)C(O)CC[C@]2(C)C1CC=C1C(=O)OCC1O` (stereo not given in full), -28.9%.
On the same count and under the same terms, the figure for `CC(=O)OCC(=O)[C@@]12N=C(C)O[C@H]1C[C@H]1[C@@H]3CCC4=CC(=O)C=C[C@]4(C)[C@@H]3[C@@H](O)C[C@@]12C` is -1.97%; for `CC(C(=O)O)c1ccc(C(=O)c2cccs2)cc1` (stereo not given) it is 9.21%; for `NCC[C@H](O)C(=O)N[C@@H]1C[C@H](N)[C@@H](O[C@H]2O[C@H](CN)[C@@H](O)[C@H](O)[C@@H]2O)[C@H](O)[C@@H]1O[C@H]1O[C@H](CO)[C@@H](O)[C@H](N)[C@@H]1O` it is -2.51%.
With `CN(C/C=C/C#CC(C)(C)C)Cc1cccc2ccccc12`, the activation was -0.565%.
For `O=C(O)C1CCC1`, the activation was -6.69%.
Take `CC(C)(C)c1ccc(C(=O)CCCCl)cc1`: the activation is 3.95%.
On the same count and under the same terms, to `Cc1ccc(/C=N/n2c(-c3ccccc3)csc2=S)cc1` belongs 24.3%; to `CC(=O)CC/C=C(\C)CC/C=C(\C)CC/C=C(\C)CCC=C(C)C`, -15.3%; to `Nc1ccc2cc3ccc(N)cc3nc2c1`, -35.1%.
In the case of `O=C(Nc1ccccc1)Nc1ccc(-c2ccc(C(=O)[C@H]3CCC[C@H]3C(=O)O)cc2)cc1`, the activation was -3.35%.
As to `Cc1nc2n(c(=O)c1CCN1CCC(c3noc4cc(F)ccc34)CC1)CCCC2`, the activation is 2.45% and 8.37%.
In the case of `CC(C)(C)[N+]([O-])=Cc1ccc(S(=O)(=O)O)cc1S(=O)(=O)O`, the activation is -9.61%.

These data come from PubChem BioAssay (NCATS).
